Here are results for 36 molecules from PubChem BioAssay (EPA / NIEHS).

“And” between values parts separate entries of the source, which are not always exact repeats. Identical values can stand only once. Records with an inconclusive call do not appear. The source holds several records for some structures; these can differ, active in one and inactive in another. The source made the active and inactive calls. The calls were made as follows: active = hit-call score of the fitted dose curve at least 0.9, where 1 is the maximum; inconclusive = response in the unintended direction; inactive = score below 0.9.

One may read the AC50 as the concentration at which the activity in the assay is half-maximal.

This assay deals with human Retinoid X Receptor beta (RXRb), RXRB (gene 6257) (UniProt P28702). The experiment in a line: ATG_RXRb_TRANS: Attagene TRANS-FACTORIAL HepG2 Assay for human Retinoid X Receptor beta (RXRb) (AID 2283013). As to the method: ATG_TRANS is a cell-based, multiplexed-readout assay that uses HepG2, a human liver cell line, with measurements taken at 24 hours after chemical dosing in a 24-well plate.ATG_RXRb_TRANS is one of 30 assay component(s) measured or calculated from the ATG_TRANS assay. It is designed to make measurements of mRNA induction, a form of inducible reporter, as detected with fluorescence intensity signals by Reverse transcription polymerase chain reaction (RT-PCR) and Capillary electrophoresis technology.Data from the assay component ATG_RXRb_TRANS was analyzed into 1 assay endpoint. This assay endpoint, ATG_RXRb_TRANS, was analyzed in the positive analysis fitting direction relative to DMSO as the negative control and baseline of activity. Using a type of inducible reporter, measures of mRNA for gain-of-signal activity can be used to understand the reporter gene at the transcription factor-level as they relate to the gene RXRB. Furthermore, this assay endpoint can be referred to as a primary readout, because this assay has produced multiple assay endpoints where this one serves a reporter gene function. To generalize the intended target to other relatable targets, this assay endpoint is annotated to the nuclear receptor intended target family, where the subfamily is non-steroidal.
Chain of human Retinoid X Receptor beta (RXRb), RXRB (gene 6257) (P28702 whole entry, looked up): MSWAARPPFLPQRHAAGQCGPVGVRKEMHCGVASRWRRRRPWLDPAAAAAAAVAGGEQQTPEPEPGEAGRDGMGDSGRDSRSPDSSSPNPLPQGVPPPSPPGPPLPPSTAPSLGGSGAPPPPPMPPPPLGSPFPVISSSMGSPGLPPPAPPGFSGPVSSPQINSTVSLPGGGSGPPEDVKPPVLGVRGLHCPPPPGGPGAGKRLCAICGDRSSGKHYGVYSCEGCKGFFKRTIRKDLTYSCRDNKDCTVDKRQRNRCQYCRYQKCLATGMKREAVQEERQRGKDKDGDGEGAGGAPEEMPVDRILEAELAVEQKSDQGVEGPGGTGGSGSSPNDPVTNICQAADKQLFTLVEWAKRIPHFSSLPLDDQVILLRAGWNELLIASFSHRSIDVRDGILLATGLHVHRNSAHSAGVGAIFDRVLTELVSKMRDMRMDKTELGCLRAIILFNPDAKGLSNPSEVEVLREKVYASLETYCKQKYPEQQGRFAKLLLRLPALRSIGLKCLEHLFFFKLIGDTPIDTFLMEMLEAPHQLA
Human liver HepG2 cells are transiently transfected with multiple reporter transcription units (MRTUs) in 6-well plates using FuGene 6 reagent (Roche; 3 ml FuGene/1 mg DNA). The MRTU constructs are regulated by a cis-regulating element (promoter). […] A major difference between the CIS and TRANS system is that in CIS activities of endogenous TFs are measured, whereas the TRANS assay evaluates changes in activities of exogenous, chimeric NR-Gal4 proteins. […] At the end of 24 hour incubation, total RNA was isolated using TriZol reagent (Invitrogen). The isolated RNA is then reverse-transcribed using oligo(dT) primer and Mo-MLV reverse transcriptase (Invitrogen) with DNAse I (Ambion) treatment for 30 min. The one-tenth of the produced cDNA was amplified by PCR using Taq DNA polymerase (Invitrogen) and two reporter sequence-specific primers. The PCR products were fluorescently labeled by primer extension with 6-arboxyfluorescein (6-FAM) 5'-labeled reporter sequence-specific primer (2 min at 95 C, 20 s at 68 C and 10 min at 72 C) and these products were digested with 5U of HpaI (New England Biolabs) for 2h at 37 C. The fragments were purified using Qiaquick PCR columns (Qiagen), analyzed on an ABI 3130xL genetic analyzer (Applied Biosystems) with peak positions identified by using a set of X-rhodamine (ROX)-labeled MapMarker1000 molecular weight standards (BioVentures). The raw capillary electrophoresis data was processed using Attagraph software (Attagene).
With `CCOC(=O)c1ccc(O)cc1`, the outcome was inactive.
As for `C=CCOC(Cn1ccnc1)c1ccc(Cl)cc1Cl` (stereo not given), the result was inactive.
Take `CCCCC(CC)COC(=O)c1ccccc1C(=O)O` (stereo not given): the result was inactive.
Same read-out and setting: for `CSC(=O)c1cccc2nnsc12` the value was “inactive”; for `CCOC(=O)COc1cc(-n2ncc(C(F)(F)F)c(C)c2=O)c(F)cc1Cl`, “inactive”; for `CN(C)C(=O)Nc1ccc(Cl)c(Cl)c1`, “inactive”.
For `COCCO`, the result was inactive.
Same read-out and setting: for `N[C@@H](Cc1cc(I)c(Oc2ccc(O)c(I)c2)c(I)c1)C(=O)O` the value was “inactive”; for `CCOC(=O)[C@H](C)Oc1ccc(Oc2nc3ccc(Cl)cc3o2)cc1`, “inactive”.
For `COc1nc(C)nc(NC(=O)NS(=O)(=O)c2ccccc2OCCCl)n1`, the molecule was classed as inactive.
For `CC(C)(c1ccc(O)cc1)c1ccc(O)cc1`, the AC50 was 0.00419 µM (active) and the outcome was inactive.
Regarding `C[C@]12C[C@H](O)[C@H]3[C@@H](CCC4=CC(=O)CC[C@@]43C)[C@@H]1CC[C@@H]2C(=O)CO`, the molecule was called inactive.
For the molecule `CCCCOC(=O)[C@@H](C)Oc1ccc(Oc2ccc(C(F)(F)F)cn2)cc1`, the molecule was classed as inactive.
On to `C#C[C@]1(O)CC[C@H]2[C@@H]3CCC4=CC(=O)CC[C@@H]4[C@H]3CC[C@@]21CC`, for which the call was inactive.
`CCOC(=O)C(C)Oc1ccc(Oc2cnc3cc(Cl)ccc3n2)cc1` (stereo not given): the call was inactive.
With `S=C(S)NCCNC(=S)S.[Mn+2].[S-]C([S-])=NCCN=C([S-])[S-].[Zn+2]`, the AC50 is 20.4 µM (active) and the molecule was classed as inactive.
As for `CCCN(CCC)C(=O)SCC`, the molecule was classed as inactive.
With `c1ccc2[nH]c(-c3cscn3)nc2c1`, the molecule was classed as inactive.
The same measure, in the same setting: for `CCN(CC)C(=O)c1cccc(C)c1` the value was “inactive”; for `CCOC(=O)NCCOc1ccc(Oc2ccccc2)cc1`, “inactive”; for `CCN(Cc1c(F)cccc1Cl)c1c([N+](=O)[O-])cc(C(F)(F)F)cc1[N+](=O)[O-]`, “inactive”.
The same measure, in the same setting: for `CCNc1nc(N)nc(Cl)n1` the value was “inactive”; for `C[C@]12CC[C@@H]3c4ccc(O)cc4C[C@@H](CCCCCCCCCS(=O)CCCC(F)(F)C(F)(F)F)[C@H]3[C@@H]1CC[C@@H]2O` (stereo not given in full), “inactive”; for `CCC(C)OC(=O)N1CCCCC1CCO` (stereo not given), “inactive”.
Consider `O=C(c1ccccc1)C1CCCCC1`, for which the AC50 was 121 µM (active) and 57 µM (active) and 100 µM (active); the molecule was called inactive.
With `CCCOC(=O)c1ccc(C(=O)OCCC)nc1`, the molecule was called inactive.
Take `CCCCOCCOCCOCc1cc2c(cc1CCC)OCO2`: the call was inactive.
As to `O=C(c1ccc(O)cc1O)c1ccc(O)cc1O`, the result was inactive.
With `CC(C)(C)[C@@H](O)[C@@H](Cc1ccc(Cl)cc1)n1cncn1`, the molecule was called inactive.
Turning to `Cc1nn(C)c(Oc2ccccc2)c1C=NOCc1ccc(C(=O)OC(C)(C)C)cc1`, the result was inactive.
On to `CCSC(=O)N(CC(C)C)CC(C)C`, for which the molecule was called inactive.
Turning to `N#CSCSc1nc2ccccc2s1`, the AC50 is 13.3 µM (active) and the outcome was inactive.
Regarding `COC(=O)c1ccc(CNS(C)(=O)=O)cc1S(=O)(=O)NC(=O)Nc1nc(OC)cc(OC)n1`, the molecule was called inactive.
`CCOC(=O)C(C)Oc1ccc(Oc2nc3ccc(Cl)cc3o2)cc1` (stereo not given): the outcome was inactive.
Consider `CCCCOC(=O)C(C)Oc1ccc(Oc2ccc(C(F)(F)F)cn2)cc1` (stereo not given), for which the molecule was called inactive.
Still for that read-out and setting: for `O=C(O)c1ccccc1` the value was “inactive”.
